Results taken from the supplement of paper PMC13380429.

Tested on: Vero E6 infected with SARS-CoV-2
Assay: inhibition of SARS-CoV-2 cytopathic effect; higher = more antiviral protection, active = above 15
Conditions: 48 h

Measured: inhibition of SARS-CoV-2 cytopathic effect

Nc1c(CC(=O)O)cccc1C(=O)c1ccccc1 [amfenac]
inactive: 1 nM 0.42% | 8.33 nM 0.91% | 100 nM 1.2% | 833.33 nM -0.82% | 10000 nM -2.19%

COc1ccc(/C=C\c2cc(OC)c(OC)c(OC)c2)cc1O [combretastatin-A-4]
inactive: 1 nM 1.94% | 8.33 nM 1.57% | 100 nM -1.22% | 833.33 nM -2.08% | 10000 nM -0.45%

C[N+](C)(C)CCOC(N)=O [carbachol]
inactive: 1 nM 1.16% | 8.33 nM 1.84% | 100 nM -1.48% | 833.33 nM 2.68% | 10000 nM 4.16%

CCOc1ccc2nc(SCCN3CCOCC3)[nH]c2c1 [afobazole]
inactive: 1 nM 0.28% | 8.33 nM 0.47% | 100 nM -1.23% | 833.33 nM -0.04% | 10000 nM 1.56%

C#C[C@]1(OC(C)=O)CC[C@H]2[C@@H]3CCC4=C[C@@H](OC(C)=O)CC[C@@H]4[C@H]3CC[C@@]21C [ethynodiol-diacetate]
inactive: 1 nM 1.35% | 8.33 nM 3.73% | 100 nM 2.52% | 833.33 nM -2.62% | 10000 nM -1.63%

CC(C)[C@@]1(NC(=O)[C@@H]2C[C@@H]3c4cccc5[nH]cc(c45)C[C@H]3N(C)C2)O[C@@]2(O)[C@@H]3CCCN3C(=O)[C@H](Cc3ccccc3)N2C1=O [dihydroergocristine]
inactive: 1 nM 3.37% | 8.33 nM -0.59% | 100 nM 0.24% | 833.33 nM -1.73% | 10000 nM -1.9%

Clc1ccc2c(c1)N=C(N1CCNCC1)c1ccccc1N2 [desmethylclozapine]
inactive: 1 nM 1.9% | 8.33 nM 0.8% | 100 nM 0.19% | 833.33 nM 2.8% | 10000 nM -4.43%

C=CCN1CCc2cc(O)c(O)cc2[C@H](c2ccccc2)C1
inactive: 1 nM 1.44% | 8.33 nM 0.58% | 100 nM 0.35% | 833.33 nM 0.44% | 10000 nM -2.9%

CCNC(=O)[C@H]1O[C@@H](n2cnc3c(N)ncnc32)[C@H](O)[C@@H]1O
inactive: 1 nM 3.12% | 8.33 nM 1.83% | 100 nM -2.78% | 833.33 nM -3.3% | 10000 nM -1.61%

COC(=O)c1cnn(-c2ccc(F)cc2F)c1/C=N/NC(=S)NC(C)(C)C
inactive: 1 nM -1.1% | 8.33 nM 0.05% | 100 nM 2.03% | 833.33 nM 3.03% | 10000 nM 6.39%

O=C1C(=O)N(Cc2ccc(Cl)c(Cl)c2)c2ccccc21 [apoptosis-activator-II]
inactive: 1 nM 1.74% | 8.33 nM -0.59% | 100 nM -1.07% | 833.33 nM -3.55% | 10000 nM -3.11%

COc1ccc(S(=O)(=O)N(C(C)=O)c2ccccc2/C=C/c2cc[n+]([O-])cc2)cc1
inactive: 1 nM 2.08% | 8.33 nM 0.26% | 100 nM -2.17% | 833.33 nM -2.71% | 10000 nM -2.49%

C=CCNc1c(O)cc2c(O)c1C[C@@H](C)C[C@H](OC)[C@H](O)[C@@H](C)/C=C(\C)[C@H](OC(N)=O)[C@@H](OC)/C=C\C=C(/C)C(=O)N2 [retaspimycin]
inactive: 1 nM 2.45% | 8.33 nM 0.93% | 100 nM 6.54% | 833.33 nM 5.56% | 10000 nM 8.73%

COc1ccc2nc3cc(Cl)ccc3c(Nc3cc(CN4CCCC4)c(O)c(CN4CCCC4)c3)c2n1 [pyronaridine]
inactive: 1 nM 3.08% | 8.33 nM 4.56% | 100 nM 8.6% | 833.33 nM 3.79% | 10000 nM -18.6%

O=C1NC(c2cccc([N+](=O)[O-])c2)=CCN1c1ccccc1O [icilin]
inactive: 1 nM -1.18% | 8.33 nM 2.89% | 100 nM 1.15% | 833.33 nM 0.66% | 10000 nM 0.77%

N[C@@H](Cn1oc(=O)[nH]c1=O)C(=O)O [L-quisqualic-acid]
inactive: 1 nM -3.6% | 8.33 nM 3.03% | 100 nM 2.21% | 833.33 nM -1.93% | 10000 nM 0.17%

CNc1cc(OC)c(C(=O)NC2CCN(Cc3ccccc3)C2C)cc1Cl (stereo not given) [nemonapride]
inactive: 1 nM -1.01% | 8.33 nM 2.19% | 100 nM 0.65% | 833.33 nM -1.52% | 10000 nM 2.33%

FC(F)(F)c1ccc(N2CCNCC2)nc1Cl
inactive: 1 nM 1.34% | 8.33 nM -0.28% | 100 nM 0.72% | 833.33 nM 1.94% | 10000 nM -3.98%
